Pf growth 96h – inhibits malaria parasite growth, 96 h. P. falciparum luciferase reporter growth, 96 h. Potency, µM (top dose mostly 28.7 µM), inactives show at the highest dose activity change, negative = inhibition, actives largely listed as inhibitors. 6.9% of 320,000 active; also: potency is read from the fitted curve at half-maximal effect
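Readout is luminescence from an integrated firefly luciferase in P. falciparum. Red cells, 2% hematocrit and 0.05% parasitemia final, were cultured with compound through two parasite generations (96 hours) at 37 C, 5% CO2.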
Pf growth 48h – inhibits P. falciparum growth in the first generation, 48 h; P. falciparum luciferase growth in erythrocytes, 48 h; 5.9% of 310,000 active; AID 504832; Potency, µM (highest dose often 28.7 µM), inactives show at the top dose activity change, negative = inhibition, most hits filed as inhibitors; also: potency is read from the fitted curve at half-maximal effect
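First compound was added to culture medium, then infected red cells at 0.1% parasitemia and 2% hematocrit (final). After incubation at 37 C under 5% CO2, luciferase detection reagent was dispensed and light output recorded.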
HCV inh – inhibitors of hepatitis C virus infection. Huh7.5.1 HCVcc-Cre infection, luciferase reporter, 44 h. Potency, µM (highest dose often 41.8 µM), for the others: at the top dose activity change, negative = inhibition, usual class: inhibitors. 3.4% of 340,000 active; also: potency is read from the fitted curve at half-maximal effect
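Antiviral activity was scored by luciferase reporter output from cells infected with HCVcc-Cre (~0.5 moi) in presence of compound, 44 h infection period, cells seeded 1,000/well 4 h prior.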
HCMV antiviral – blocks human cytomegalovirus replication | HFF cells, HCMV-luciferase reporter, 72 h; hits give low values | activity change, negative = inhibition, % at 57.5 µM | 4.5% of 410,000 active | AID 1259415; in the data active = activity change below about -60%; inconclusive = no clear call, values can overlap the other calls; inactive = above about -39%
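HFF cells seeded 16 h at 37C, treated with compounds, infected with luciferase-reporter HCMV at MOI 1 PFU/cell; luciferase read at 72 h post infection, normalized to buffer-only and Salinomycin controls.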
Starred values were filed as active, the others as inactive; ? = inconclusive; nt = no result given; [ ] = remark or other dose. Hits are enriched below; roughly 13% of the tested compounds scored in any of these assays. Unless noted, calls follow the shape of the dose curve; as a rule, active = well fitted inhibition curve with a large enough effect; inconclusive = small, poorly fitted or top-dose-only effect, or another doubt; inactive = no such curve, though single readings can be large or run the other way. % is scaled to controls: 0 for no effect and ±100 for the full control effect.

SMILES | Pf growth 96h | Pf growth 48h | HCV inh | HCMV antiviral
CC(=O)C1C(N2CC2)CC2C3CC=C4CC(O)CCC4(C)C3CCC21C (stereo not drawn) | nt | nt | 11µM* | -76*
CCN(Cc1ccccc1)C(=O)Cn1cnc2c1c(=O)n(C)c(=O)n2C | -7% | 13% | 8% | 7
Cc1cccc2cc(CN(Cc3ccco3)C(=O)c3ccco3)c(=O)[nH]c12 | -29% | -28% | 8% | 16
Cc1ccc(NS(=O)(=O)c2ccccc2)c2c1CC(C)(C)O2 | nt | -12% | 10µM* | -16
CCOC(=O)c1ccc(NC(=O)CC2C(=O)N(c3ccc(F)cc3)C(=O)N2Cc2cccnc2)cc1 (stereo not drawn) | nt | nt | nt | -32
Cc1c(-c2cccc(NC(=O)c3ccco3)c2)nc2ncccn12 | ? | ? | ? | -76*
CC(=O)NC(=S)Nc1sc2c(c1C#N)CCCCC2 | 124% | 142% | ? | 8
CCCc1oc2ccc(NS(=O)(=O)c3ccc(OC)cc3)cc2c1C(=O)OCC | nt | nt | nt | -83*
CC(C)CCN1C(=O)N(c2ccccc2)C(=O)C1CC(=O)Nc1ccc(Cl)cc1 (stereo not drawn) | nt | nt | nt | -27
CCOc1cc(CNCCO)cc(Br)c1OCc1ccccc1 | 0% | ? | 10µM* | ?
COC(=O)c1[nH]c2c(c1C)C(=O)CC(c1cccs1)C2 (stereo not drawn) | nt | -23% | ? | -76*
O=C1C(=O)N(CCN2CCOCC2)C(c2ccncc2)/C1=C(/O)c1ccc2c(c1)OCO2 (stereo not drawn) | 8.3µM* | 5% | 1% | 12
CCNC(=S)N/N=C(\C)c1cc2ccccc2o1 | ? | ? | ? | -31
CCSc1nnc(SCC(=O)c2c(N)n(C)c(=O)n(C)c2=O)s1 | 4.1µM* | ? | 6% | -39
CCOc1cc(-c2nc(-c3ccccc3)c(-c3cc([N+](=O)[O-])ccc3C)[nH]2)ccc1O | ? | ? | ? | -82*
CCOC(=O)/C(=C\C=C1/Sc2cc(OCC)c(OCC)cc2N1CC)C(C)=O | ? | ? | ? | 18
CSc1ncc(CN2CCc3c([nH]c4ccccc34)C2c2cccc(C)n2)cn1 (stereo not drawn) | ? | ? | -24% | 0
COc1ccc(Nc2nc(N)nc(CN3CCC(C)CC3)n2)cc1 | -3% | 9% | 0% | -91*
COC(=O)c1ccc(CSc2nnc(CNC(=O)c3ccc(OC)cc3)o2)o1 | ? | 6% | 1% | 46
Cc1cc(Br)ccc1NC(=S)Nc1cccc([N+](=O)[O-])c1 | -17% | 31% | ? | -64*
N#Cc1cccc(C(c2nnnn2C2CCCC2)N2CCC(Cc3ccccc3)CC2)c1 (stereo not drawn) | -18% | 5.2µM* | ? | -35
Cc1cccc(Nc2nc(N)nc(CN3CCN(c4ccc(F)cc4)CC3)n2)c1 | 10µM* | ? | -26% | 32
COc1ccc2[nH]c3c(=O)n(CCCCC(=O)NCCC(C)C)c(=S)[nH]c3c2c1 | 5.2µM* | ? | -11% | -4
COc1cc(NCc2ccccc2)c2ncn(C(C)C)c2c1 | ? | ? | 10µM* | 22
COc1ccc(C)cc1NC(=O)C(Sc1nnc(Nc2cc(C)ccc2OC)s1)c1ccccc1 (stereo not drawn) | 10µM* | 0% | 10µM* | ?
SMILES | Pf growth 96h | Pf growth 48h | HCV inh | HCMV antiviral
CCOC(=O)COc1cc([N+](=O)[O-])cc2cccnc12 | ? | -22% | 6% | -29
S=C(NC1CCCCC1)N1CCOCCOCCN(C(=S)NC2CCCCC2)CCOCCOCC1 | 10µM* | ? | -17% | -78*
CN(C)c1ccc(C(CNC(=O)COc2ccc(Cl)cc2)N2CCOCC2)cc1 (stereo not drawn) | nt | nt | nt | 5
CCNC(=O)c1ccc(-n2c(-c3ccccc3)cc3c2CCCCC3)cc1 | nt | nt | nt | -15
CCOC(=O)c1cccc(NC(=O)Cn2ncc3c(=O)oc4ccccc4c32)c1 | nt | nt | nt | 7
CCOC(=O)c1nc2sc(C)c(C)c2c(=O)[nH]1 | ? | -20% | 3% | 31
COc1ccc(NC(=O)Cn2c(=O)oc3cc(S(=O)(=O)N4CCC(C)CC4)ccc32)c(OC)c1 | nt | nt | nt | -35
O=C(NCc1ccc(Cl)cc1)c1cc2c(s1)CS(=O)(=O)C2 | -6% | 14% | 5% | ?
O=C(Nc1ccccc1)N1CCN(c2nc(-c3ccccc3)ns2)CC1 | -19% | ? | 1.8µM* | ?
O=C1C(c2ccccc2)=[N+]([O-])c2ccccc21 | 0.37µM* | 0.66µM* | 10µM* | 26
CC(C)CCn1c(=O)c2ccccc2n2c(CN(C)Cc3ccccc3)nnc12 | 13µM* | ? | ? | -30
BrC(/C=C\c1ccccc1)=N/Nc1nc(N2CCOCC2)nc(N2CCOCC2)n1 | ? | ? | -13% | 22
O=S1(=O)C=C(Sc2ccc(Cl)cc2)c2ccccc2C1Cc1ccc(F)cc1 (stereo not drawn) | nt | nt | nt | -2
CCn1c2ccccc2c2cc(/C=N/n3cnnc3)ccc21 | -16% | nt | 7.9µM* | -24
COc1ccc(NC(=O)NCCN2CCN(c3cc(OC)ccc3OC)CC2)cc1 | -25% | -9% | -25% | 29
COc1ccc(CCn2c(N)c(S(=O)(=O)c3cccs3)c3nc4ccccc4nc32)cc1OC | ? | 9.3µM* | ? | nt
CCN(Cc1ccccc1)C(c1cccs1)c1nnnn1C1CCCCC1 (stereo not drawn) | 0% | 9.3µM* | ? | -26
CC(=O)Nc1nonc1-c1nnc(SCC(=O)N(C)c2ccccc2)n1C | nt | nt | nt | -9
CC(C)NS(=O)(=O)c1ccc(NC(=O)C(C)Oc2ccc(C(=O)c3ccccc3)cc2)cc1 (stereo not drawn) | 2.3µM* | ? | ? | 12
Cc1ccc(N(C(=O)Cc2cccs2)C(C(=O)NC2CCCC2)c2ccncc2)cc1 (stereo not drawn) | 0.93µM* | ? | -11% | -31
Cc1ccc2c(c1)N(CC(=O)NC1CCC(C)CC1)C(=O)CO2 (stereo not drawn) | 65% | 7% | 8% | 17
O=C1CN=C(c2ccc[nH]2)c2cc(Cl)ccc2N1 | 70% | -9% | 0% | -94*
Cc1ccc(-c2nn(CC(=O)NC3CCCC3)c3c2cnc2ccc(F)cc23)cc1C | nt | nt | nt | 80
Nc1c(C(=O)CSc2nnc(N3CCOCC3)n2-c2cccc(F)c2)c(=O)[nH]c(=O)n1C1CC1 | ? | ? | 11% | 71
O=C(NCc1ccc(F)c(F)c1)c1cnc(N2CCN(CCc3ccccc3)C2=O)o1 | nt | nt | nt | 3

Screening results (PubChem BioAssay)
